Records with an inconclusive call do not appear. Where a call stands in place of a potency, no number is given. Unmarked numbers belong to inactive results. Calls of active or inactive are those of the source. Calls come from the whole dose curve; as a rule, active = well fitted inhibition curve with a large enough effect in the signal ratio in the repeat runs, with a control signal flat; inconclusive = weak or mixed curves, or effect the other way; inactive = flat fitted curve, though single readings scatter; the % refers to the signal ratio.

D(2) dopamine receptor (Homo sapiens), sequence (P14416 whole entry, looked up): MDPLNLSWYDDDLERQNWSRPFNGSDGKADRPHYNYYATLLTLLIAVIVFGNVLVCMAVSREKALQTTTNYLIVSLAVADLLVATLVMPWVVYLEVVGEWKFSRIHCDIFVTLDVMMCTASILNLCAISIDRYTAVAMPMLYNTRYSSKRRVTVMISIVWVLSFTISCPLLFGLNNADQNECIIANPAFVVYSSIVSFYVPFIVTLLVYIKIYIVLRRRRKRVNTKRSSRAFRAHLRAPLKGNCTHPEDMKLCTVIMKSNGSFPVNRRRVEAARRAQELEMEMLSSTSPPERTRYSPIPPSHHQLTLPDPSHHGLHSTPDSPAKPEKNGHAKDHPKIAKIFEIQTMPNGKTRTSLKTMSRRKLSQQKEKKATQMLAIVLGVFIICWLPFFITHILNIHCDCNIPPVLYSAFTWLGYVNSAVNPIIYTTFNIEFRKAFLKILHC

This test addresses D(2) dopamine receptor (Homo sapiens) (UniProt P14416). The experiment in a line: Dopamine D2 receptor (DRD2) small molecule antagonists, cell-based qHTS assay (AID 1963595). As to conditions: HEK293-DRD2 cAMP HTRF antagonist mode; series mostly up to 92.4 µM. A digest of the protocol:
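Readout: HTRF cAMP, cAMP-d2 competing with cellular cAMP for anti-cAMP cryptate, read after 1 h. Cells: DRD2-HEK293. Conditions: 0.1 mM Ro20-1724, 12 nM quinpirole, 200 nM NKH477, 30 min RT.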
On to `C=C(C)[C@@H]1CCC2=CC(=O)C[C@@H](C)[C@]2(C)C1`, for which the Potency result was “inactive”. `O=c1[nH]c(=O)c2ccccc2o1`: the Potency result was “inactive”.

Take `COCCOCCOCCOCCO`: the Potency entry is “inactive”.

Consider `CCCCCCCCCCCCCCC(=O)NC(CO)CCCCCCCCCCCCCC` (stereo not given), for which the Potency entry was “inactive”. As to `C[C@@H]1CCC[C@H](C)N1CCCC(O)(c1ccccc1)c1ccccn1` (stereo not given in full), the Potency result was “inactive”. With `CCCCCCCCCC(C)=O`, the Potency entry is “inactive”. Still for that read-out and setting: under `CN(C)c1ccc(C(=N)c2ccc(N(C)C)cc2)cc1` stands “inactive”; under `CCCCCCCCCC/C=C/C#N`, “inactive”; under `CNC(=O)Nc1ccc(Cl)c(Cl)c1`, “inactive”. In the case of `Nc1c(NC/C=C\COc2cc(CN3CCCCC3)ccn2)c(=O)c1=O`, the activity change, negative = inhibition was 0.891% [at 18.9 µM]. `FC(F)(F)C(Cl)(Cl)Cl`: the Potency entry is “inactive”. For the molecule `CCc1ccc(C=O)cc1`, the Potency entry was “inactive”. On the same count and under the same terms, the result for `COC(=O)Cc1cccc2ccccc12` reads “inactive”; that for `CCCc1c2oc(C(=O)O)cc(=O)c2cc2c(=O)cc(C(=O)O)n(CC)c12`, “inactive”; that for `O=C(O)Cc1ccc(CCNS(=O)(=O)c2ccc(Cl)cc2)cc1`, “inactive”.

Values taken from PubChem BioAssay (Tox21).
